Source: PubChem (several laboratories)
Hits are enriched below; roughly 2.9% of the tested compounds scored in any of these assays.
Shn3 inh set2 – reduces Shn3 3'UTR luciferase signal in osteoblasts | AID 588674 | inhibition, % at 12.5 µM | 360,000 tested, 0.52% active | Clone20 osteoblast Shn3 3'UTR firefly luciferase, 24 h;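 active means mean inhibition of at least 75% with every replicate also reaching 75%; inconclusive means mean inhibition at least 75% but some replicate below; inactive means mean inhibition below 75%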
KKLEB tox – counter-screen for CF NF-kB inhibitors: cytotoxicity; activity change (cytotoxicity), % at 5 µM; 360,000 tested, 0.36% active; KKLEB CF airway cells viability, ATPlite luminescence, overnight; hits give low values; cells stimulated with P. aeruginosa culture filtrate;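 active means corrected activity change at or below -50% at 5 µM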
Peg3 promoter – Peg3 promoter activity inhibition; HeLa PEG-Prom luciferase reporter, luminescence, overnight; inhibition, % at 20 µM; 360,000 tested, 1.7% active; AID 588405;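 active means inhibition of at least 50% at 20 µM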
HIF-2a block – blocks HIF-2a reporter activity | AID 624352 | 360,000 tested, 0.72% active | 786-0 RCC cells HIF-2a reporter, luciferase luminescence, overnight | inhibition, % at 18.8 µM;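 active means inhibition of the luminescence signal of 40% or more relative to plate controls, in a single-dose primary screen at 18.75 µM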
LMP1 NFkB inh – Epstein-Barr LMP1 NF-kappaB reporter inhibition; LMP1-induced NF-kappaB luciferase reporter cells, luminescence; inhibition, % at 12.5 µM; 350,000 tested, 0.69% active; in the data active means inhibition above about 41%; inconclusive means no clear call, values can overlap the other calls
CF NFkB inh – cystic fibrosis NF-kB activation inhibition | AID 588850 | KKLEB NF-kB-GFP reporter, PAF-induced, GFP fluorescence overnight | inhibition, % at 5 µM | 360,000 tested, 0.86% active;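 active means at least 50% inhibition at 5 µM, scaled per plate between neutral and stimulator controls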;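 further: PAF is a Pseudomonas aeruginosa culture filtrate used as stimulus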
Large screens that a line does not name were inactive.

CCC(C)Sc1nc2c(c(=O)[nH]1)C(c1cccs1)C1=C(CCCC1=O)N2 (centres undefined)	Peg3 promoter 54.7
COc1cccc(/C=C2\SC(=S)N(CCC(=O)NC3C=CS(=O)(=O)C3)C2=O)c1 (centres undefined)	none
O=C1c2ccccc2C2=Nc3ccccc3SC(c3cccc(F)c3)C12 (centres undefined)	Peg3 promoter 58
CCCSc1nc2c(cnn2-c2ccccc2)c(=O)[nH]1	none
COc1ccc(-c2cc3c(=O)n(CC(=O)NCCCN4CCC(Cc5ccccc5)CC4)ncn3n2)cc1	KKLEB tox -61.9, Peg3 promoter 96.0
CSc1nc(N)nc(SCC(=O)C23CC4CC(CC(C4)C2)C3)c1C#N	LMP1 NFkB inh 69.0
COc1ccc(C2CC(c3cccc(Cl)c3)=NN2c2ccc(S(N)(=O)=O)cc2)cc1 (centres undefined)	Peg3 promoter 54
Cn1cc(C(=O)c2ccc(Cl)cc2Cl)cc1C(=O)N/N=C(\N)COc1ccc(Cl)cc1	Peg3 promoter 53
CCC(=C(c1ccc(O)cc1)c1ccc(OCCN(C)C)cc1)c1ccccc1	none
Oc1ccc(C[C@@H](CN2CCC[C@@H]2CN2C(=S)NC[C@@H]2Cc2ccccc2)N2C[C@H](Cc3ccccc3)N(CCc3ccccc3)C2=S)cc1	none (no result: LMP1 NFkB inh)
CCN1CCN(Cc2ccc(NC(=O)c3ccc(C)c(NC(=O)c4nccnc4N)c3)cc2C(F)(F)F)CC1	Peg3 promoter 81, LMP1 NFkB inh 57, CF NFkB inh 71
COc1cccc(NC(=O)C2CCCN2C(=O)Nc2cccc(F)c2)c1 (centres undefined)	Peg3 promoter 67.5
CCOC(=O)c1c(NC(=O)COc2ccccc2OCC)sc2c1CC(C)(C)NC2(C)C	Peg3 promoter 107
Cc1nc(Nc2nc(CSc3ccc(Cl)cc3)cc(=O)[nH]2)nc2ccccc12	none
O=C(O)C1Cc2ccccc2CN1S(=O)(=O)c1ccc(Cl)cc1 (centres undefined)	KKLEB tox -78, CF NFkB inh 59
Cc1cc(Nc2nc3ccccc3nc2Cl)n(-c2ccc([N+](=O)[O-])cc2)n1	Peg3 promoter 53
Cc1cccc(-c2nc3c(c(SCC(=O)N4CCOCC4)n2)Cc2c(CO)cnc(C)c2O3)c1	Peg3 promoter 68
CCC(=O)N1CCC1(C)C(=O)Nc1ccc2nc(C)ccc2c1 (centres undefined)	none (no result: LMP1 NFkB inh)
CCc1cc(-c2[nH]ncc2-c2ccc3c(c2)OCO3)c(O)cc1O	Peg3 promoter 69, CF NFkB inh 85
C=CCn1cnc2c(c1=O)c1nc3ccccc3nc1n2/N=C/c1cccc(OC)c1OC	Peg3 promoter 61.1
O=c1c2ccccc2nc2c3ccccc3cnn12	none
CCOC(=O)N1CCN(C(=O)c2ccc3c(c2)N(C)C(=O)/C(=C\c2ccc(OCC)c(OC)c2)S3)CC1	Peg3 promoter 53
CCCCCCc1cc2cc(C(=O)NC)c(=N)oc2cc1O	none
COC(=O)C1=C(C)N(Cc2ccccc2)C(=S)N[C@H]1c1cccc(F)c1	none
CCOCCCNCc1cc(Cl)cc(Cl)c1OCC	none (no result: Shn3 inh set2)
Cc1cc(-c2nn(-c3ccccc3)cc2/C=C2\SC(N)=NC2=O)ccc1OC(C)C	Peg3 promoter 78
COC(=O)CC1C(=O)NCCN1C(=O)c1ccc([N+](=O)[O-])cc1 (centres undefined)	none
COc1ccc(CC(N)c2csc(NC(=O)NCCc3ccccc3)n2)cc1 (centres undefined)	Peg3 promoter 58 (no result: LMP1 NFkB inh)
O=C(O)c1cocc1C(=O)O	none
CCCCNC(=O)CSc1nc2ccsc2c(=O)n1C1CCN(C(=O)OCC)CC1	none
CCN1CCN(Cc2ccc(NC(=O)c3ccc(C)c(NC(=O)c4cncc(-c5cccs5)c4)c3)cc2C(F)(F)F)CC1	Shn3 inh set2 88, KKLEB tox -85, Peg3 promoter 99, HIF-2a block 48, LMP1 NFkB inh 71, CF NFkB inh 80
Cc1ccc2nc3c(cc(C(=O)NCc4ccccc4)c(=N)n3CCCn3ccnc3)c(=O)n2c1	Peg3 promoter 54
Cc1ccc(S(=O)(=O)Nc2ccccc2/C=N/c2nc3ccccc3n2C)cc1	none
N=c1n(CCCOc2ccc(Br)cc2)c2ccccc2n1CC(N)=O	Peg3 promoter 60.0 (no result: Shn3 inh set2)
CCC(=O)NNC(=O)CSc1nnc(-c2ccccc2)c(-c2ccccc2)n1	LMP1 NFkB inh 85
O=C(/C=C/c1ccccc1)c1ccccc1	none
CSc1ccc(NC(=O)NCCCN2CCC(Cc3ccccc3)CC2)cc1	Peg3 promoter 66
O=C(/C=C1\NC2(CCCC2)Cc2ccccc21)C(=O)N/N=C/c1ccccc1O	Shn3 inh set2 91, LMP1 NFkB inh 44, CF NFkB inh 51
COc1ccc2oc(C(=O)OCC(=O)N(Cc3ccccc3)C(C)(C)C)c(C)c2c1	none
C[C@H](CO)N1C[C@H](C)[C@@H](CN(C)C(=O)Nc2ccccc2)Oc2ccc(NC(=O)Cc3ccccc3)cc2C1=O	none
O=C1N=c2ccccc2=C1c1c(O)[nH]c2c(C(F)(F)F)cccc12	none
O=S(=O)(c1ccccc1)N1CCN(CCO)CC1	none
CC(O)CNc1nc2ccccc2n1CC(=O)NCCc1ccc(Cl)cc1 (centres undefined)	none
CCCc1c(C(=O)N/N=C(\C)c2ccccc2O)nnn1-c1nonc1N	none
CCOC(=O)c1c2ccc(OCC(=O)N/N=C/c3ccc(C)cc3)cc2n2ccccc12	Peg3 promoter 83.8
COc1ccccc1CCC(=O)OCC(=O)Nc1ccc(C(N)=O)cc1	KKLEB tox -83.8, CF NFkB inh 67.1
CCOc1ccc(CCN2C(=S)N([C@@H](CC(C)C)CN3CCCC3CN3C(=S)NC[C@@H]3Cc3ccc(O)cc3)C[C@@H]2Cc2ccc(O)cc2)cc1 (some centres undefined)	Shn3 inh set2 86, Peg3 promoter 87
Oc1ccccc1C1=Nc2ncnn2C(c2ccc(F)cc2)C1 (centres undefined)	LMP1 NFkB inh 62
N#C/C(=N\Nc1ccc(Cl)cc1)C(=O)c1ccccc1	none
Cc1ccc(C(=O)Nc2cccc(C(F)(F)F)c2)cc1NC(=O)c1nccn1C	none
COc1ccc(CCNc2ccc(S(N)(=O)=O)cn2)cc1	none
CSC1=C(C#N)C(=O)NC(c2ccccc2O)S1 (centres undefined)	none
Cn1c(=O)n(CCCOc2ccc(Br)cc2)c2ccccc21	none
COc1nc(Nc2nc3ccccc3c(=O)[nH]2)nc2ccc(C)cc12	Peg3 promoter 98, LMP1 NFkB inh 50
Cc1nc(Nc2nc(CSc3nc4ccccc4[nH]3)cc(=O)[nH]2)nc2ccccc12	Peg3 promoter 102
Cc1cc2oc3cc(NCCC4CCCN4C)ccc3c(=O)c2cc1C (centres undefined)	Peg3 promoter 83.2
